CYP2C9 act: activators of human CYP2C9; P11712; recombinant CYP2C9, luciferin-H conversion, luminescence; hits give high values; factor 1 = untreated enzyme, 0 = blocked; activation factor at 5 µM; actives 1.4% (n = 96,000); AID 1024;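 active = activation factor of 2 or more for CYP2C9 at a 5 µM dose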
Target sequence (P11712 whole entry, looked up): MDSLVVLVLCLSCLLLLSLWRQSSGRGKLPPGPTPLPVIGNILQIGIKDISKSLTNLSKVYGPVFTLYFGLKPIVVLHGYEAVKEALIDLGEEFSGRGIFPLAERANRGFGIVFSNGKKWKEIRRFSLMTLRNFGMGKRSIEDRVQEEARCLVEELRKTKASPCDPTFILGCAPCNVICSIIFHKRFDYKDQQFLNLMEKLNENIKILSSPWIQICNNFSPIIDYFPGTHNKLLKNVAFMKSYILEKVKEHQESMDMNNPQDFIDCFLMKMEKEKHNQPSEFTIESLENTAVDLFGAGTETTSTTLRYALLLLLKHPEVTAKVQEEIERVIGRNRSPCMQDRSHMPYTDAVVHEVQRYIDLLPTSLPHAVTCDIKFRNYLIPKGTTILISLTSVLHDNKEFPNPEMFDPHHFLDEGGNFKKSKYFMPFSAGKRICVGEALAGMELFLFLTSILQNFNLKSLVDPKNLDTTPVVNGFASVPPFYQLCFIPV
CYP2C19 inhib: human CYP2C19 inhibition; CYP2C19 Supersomes, luciferin-H EGE luminescence, 30 min; actives 21% (n = 96,000); inhibition, % at 5 µM; AID 778; P33261;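 active = CYP2C19 inhibition above a set limit at 5 µM in the primary screen, cut at about 50% in these data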
CYP2C19 act: cytochrome P450 2C19 (human) activation | P33261 | recombinant CYP2C19, luciferin-H EGE luminescence; hits give high values; 0 = fully inhibited enzyme, 1 = untreated enzyme | activation factor at 5 µM | 96,000 tested, under 10 active | AID 1025;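 active = activation factor of at least 2 at 5 µM in the primary screen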
Measles CPE: protection of cells from measles virus; AID 841; Measles virus-infected cells, CPE protection, absorbance; protection (pct of control), % at 4 µM; actives 1.5% (n = 140,000); in the data active = protection mostly above about 24%, no sharp cut-off; inactive = mostly below about 26%
CYP2C9 inhib: human CYP2C9 inhibition; P11712; CYP2C9 Supersomes, luciferin-H conversion, luminescence; inhibition, % at 5 µM; actives 20% (n = 96,000); AID 777;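 active = blocking of liver enzyme CYP2C9 beyond about 50% at 5 µM, limit read from the data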
Large screens that a line does not name were inactive. The list is not random: actives were taken first. Their share in the collection is about 22%.

CCCc1nc2ccccc2c(=O)n1-c1cccc(OC)c1	CYP2C19 inhib 51.2
CCN(CC)CCNC(=O)c1c(O)c2ccccc2n(Cc2ccccc2)c1=O	none
CCCc1nc2ccccc2c(=O)n1-c1ccccc1OC	none
CCCCn1c(O)c(C(CC)=Nc2ccc(OCC)cc2)c(=O)[nH]c1=O	none
COc1ccc(N2C(=O)CC(N3CCC(n4c(=O)[nH]c5ccccc54)CC3)C2=O)cc1 (stereo not drawn)	none
Fc1ccccc1CCNCc1ccccc1	none (no result: CYP2C9 act, CYP2C19 inhib, CYP2C19 act, CYP2C9 inhib)
O=C(c1ccncc1)C12CN3CN(CN(C3)C1)C2	none
N#CCC(=O)NN1Cc2ccccc2C1=N	none (no result: CYP2C9 act, CYP2C19 inhib, CYP2C19 act, CYP2C9 inhib)
Cc1nc2nc(SCC(=O)N3CCC4(CC3)OCCO4)nn2c(C)c1Cc1ccccc1	none
CC(C)Cn1cc(C(=O)N2CCC3(CC2)OCCO3)c2c3ccccc3n(C)c2c1=O	none
O=C(CN1C(=O)CCSc2ccccc21)N1CCC2(CC1)OCCO2	none
O=C(c1c[nH]cc1-c1ccccc1)c1cccc2ccccc12	none (no result: CYP2C9 act, CYP2C19 inhib, CYP2C19 act, CYP2C9 inhib)
CCc1nc2ccccc2c(=O)n1-c1ccc2ccccc2c1	CYP2C19 inhib 93.4
O=C(Nc1nc(-c2ccccc2)c(-c2ccccc2)s1)c1ccc(S(=O)(=O)N(CCCl)CCCl)cc1	none (no result: CYP2C9 act, CYP2C19 inhib, CYP2C19 act, CYP2C9 inhib)
COc1ccccc1CN1CCCCC1c1cccnc1 (stereo not drawn)	CYP2C19 inhib 50.4
CCOP(=O)(C(NC(=O)c1ccccc1Cl)=C(Cl)Cl)c1ccccc1 (stereo not drawn)	CYP2C19 inhib 77.4, CYP2C9 inhib 57.0
CCCCc1nc2ccccc2c(=O)n1-c1ccccc1O	CYP2C19 inhib 54.5
CCOC(=O)C1=C(N)Oc2cc(C)oc(=O)c2C12C(=O)N1c3c(cccc32)C(C)=CC1(C)C (stereo not drawn)	CYP2C19 inhib 53.3
Fc1ccccc1CCNCc1cccc(Cl)c1Cl	CYP2C19 inhib 86.0
Cc1c(C(=O)N2CCC3(CC2)OCCO3)oc2ccc(S(=O)(=O)N3CCOCC3)cc12	none
CCCC1(CCC)C(=O)NC(=NCc2ccccc2)NC1=O	none
CCCCn1c(O)c(C(CC)=Nc2ccc(OC)cc2OC)c(=O)[nH]c1=O	none
CC(C)OCCCNC(=O)c1c(N)n(CC2CCCO2)c2nc3ccccc3nc12 (stereo not drawn)	CYP2C19 inhib 66.6, CYP2C9 inhib 84.9
O=C(CCN1C(=O)COc2ccccc21)N1CCC2(CC1)OCCO2	CYP2C19 inhib 86.9
CCCCOCCCn1c(N)c(C(=O)OCCOC)c2nc3ccccc3nc21	CYP2C9 inhib 51.8
CCC(=NC1CC1)c1c(O)n(C2CCCCC2)c(=O)[nH]c1=O	CYP2C19 inhib 98.8
CCCC(C)C1(CC)C(=O)NC(=Nc2ccccc2)NC1=O (stereo not drawn)	none (no result: CYP2C9 act, CYP2C19 inhib, CYP2C19 act, CYP2C9 inhib)
O=c1cccc2n1CC1CC2CN(Cc2c(F)cccc2Cl)C1 (stereo not drawn)	CYP2C19 inhib 98.7, CYP2C9 inhib 55.1
CCOC(=O)C1=C(NC(=S)NC(=O)c2ccccc2)c2ccccc2CC12CCCC2	Measles CPE 61.8 (no result: CYP2C9 act, CYP2C19 inhib, CYP2C19 act, CYP2C9 inhib)
CCN(CC)CCCC(C)N=C(c1ccccc1)c1c(O)n(C)c(=O)n(C)c1=O (stereo not drawn)	none
CC1N(O)C2CCCCCC2N1O (stereo not drawn)	none
CSc1ncc(Cl)c(C(=O)O)n1	none
Cc1nn(Cc2ccccc2Cl)c(C)c1C(=O)OCC(=O)N1CC(C)OC(C)C1 (stereo not drawn)	none (no result: CYP2C9 act, CYP2C19 inhib, CYP2C19 act, CYP2C9 inhib)
Cc1c(C(=O)N2CCC3(CC2)OCCO3)sc2ncnc(N(C)c3ccccc3)c12	CYP2C9 inhib 73.3
CC(C(=O)c1c[nH]c2ccccc12)N1CCc2ccccc2C1 (stereo not drawn)	CYP2C9 inhib 76.3
CC1=C(C(=O)N2CCC3(CC2)OCCO3)C2(CCC(C)CC2)OC1=O (stereo not drawn)	CYP2C19 inhib 92.7
O=P(Nc1ccccc1)(Nc1ccccc1)Oc1ccc(Cl)cc1	CYP2C19 inhib 86.4, CYP2C9 inhib 81.1
Cc1cc2c(s1)NC(=O)CN=C2c1cccs1	CYP2C19 inhib 50.5
O=C(Nc1ccc(Cl)cc1C(=O)c1ccccc1)c1ccccc1Cl	none (no result: CYP2C9 act, CYP2C19 inhib, CYP2C19 act, CYP2C9 inhib)
Cc1cccn2c(=O)c3c(nc12)N1CCC(Cc2ccccc2)CC1C1(C3)C(=O)N(C)C(=O)N(C)C1=O (stereo not drawn)	CYP2C9 inhib 91.2
Cc1nc2ccc(Cl)cn2c1P(=S)(N1CCOCC1)N1CCOCC1	none
Cn1c(=O)cc(OCC(=O)N2CCN(Cc3ccc4c(c3)OCO4)CC2)c2ccccc21	CYP2C19 inhib 54.8, CYP2C9 inhib 72.0

Compound activity as filed in PubChem.
